Assay results reported in PubChem BioAssay.
Results with a measured potency or affinity are listed apart. Active and inactive are the calls of the source.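 Rule for the calls: active = dose-response curve with midpoint inside the tested range, moderate steepness, significant amplitude and little compound fluorescence or bead-attachment interference; inactive = the rest.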

Target: GTPase HRas (Homo sapiens) (UniProt P01112)
Assay: blockade of GTP loading onto mutant Ras – biochemical, activated mutant, multiplex bead flow cytometry, dose response (AID 1341);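 note: GST-tagged constitutively activated Ras mutant immobilized on beads and multiplexed with other GTPases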
Details: bead-based flow cytometry, Bodipy-FL-GTP binding; series mostly up to 100 µM

| Compound | outcome |
| --- | --- |
| COc1cccc(Nc2c(F)c(F)c(F)c(F)c2C(=O)O)c1 | inactive |
| COc1ccc(S(=O)(=O)Cc2ccc(C(=O)N3CCN(c4cc(Cl)ccc4C)CC3)o2)cc1 | inactive |
| CCCCn1c(SCC(=O)c2ccccc2)nc2c1c(=O)[nH]c(=O)n2C | inactive |
| CC1Cc2ccccc2N1S(=O)(=O)c1cccc(C(=O)NCCCO)c1 (stereo unspecified) | inactive |
| COc1cc(/C=N/NC(=S)Nc2cccnc2)cc(OC)c1O | inactive |
| COc1cc2[nH]c(=S)nc(NCCC(C)C)c2cc1OC | inactive |
| O=C(CCc1nnc(-c2ccc3c(c2)OCO3)o1)N1CCC(c2ccc(F)cc2)C1 (stereo unspecified) | inactive |
| COc1ccc(/C=N/NC(=S)Nc2cc(S(=O)(=O)N3CCOCC3)ccc2N2CCOCC2)cc1O | inactive |
| COc1ccc(-c2c3c(nc4sc5c(=O)[nH]c(C)nc5c24)CCC3)cc1 | inactive |
| CC(C)CCNC(=O)CN(CCCN1CCOCC1)C(=O)Cn1nnc(-c2ccc(F)cc2)n1 | inactive |
| N#Cc1c(C(F)(F)F)cc(-c2ccc(Cl)cc2)[nH]c1=O | inactive |
| CCn1c2ccccc2c2nnc(SCC(=O)NCCOC)nc21 | inactive |
| C/C(=N\NC(=O)c1c[nH]c2ccccc12)c1ccc(C)o1 | inactive |
| Cc1ccc(-c2noc(CN3C(C)CCCC3C)n2)cc1 (stereo unspecified) | inactive |
| COc1cc2c(cc1OC)-c1cc(NC3CCCCCCC3)nc(=O)n1CC2 | inactive |
| O=C(N/N=C/c1c(O)n(Cc2ccccc2)c(=O)c2ccccc12)c1cccnc1 | inactive |
| COC(=O)c1cccc(NC(=O)c2nn(C)c(=O)c3ccccc23)c1 | inactive |
| N#C/C(=C/c1ccc(-c2cc(C(=O)O)cc(C(=O)O)c2)o1)c1nc2ccccc2s1 | inactive |

| Compound | outcome |
| --- | --- |
| COc1ccc(/C=C2\SC(=S)NC2=O)cc1OS(=O)(=O)c1ccc(NC(C)=O)cc1 | inactive |
| CCc1nnc(NC(=O)CCC(=O)N2CCN(c3ccccn3)CC2)s1 | inactive |
| Cc1cc(C(F)F)n2nc(C(=O)Nc3ccc(S(=O)(=O)N4CCCCCC4)cc3)nc2n1 | inactive |
| NC(=O)COC(=O)c1cccc2c1-c1ccccc1C2=O | inactive |
| Cc1nnc(OC(C)C)c2nn(-c3ccccc3F)c(C)c12 | inactive |
| Oc1ccc(/C=N/NC(=S)N/N=C/c2ccc(O)cc2)cc1 | inactive |
| C=CC#CC[N+]1(CC#Cc2ccccc2)CCOCC1 | inactive |
| CCN1/C(=C/c2ccc3cc(C)ccc3[n+]2C)Sc2ccc3sccc3c21 | inactive |
| O=[N+]([O-])c1ccc2c(c1)c(-c1ccccc1)nc1nncn12 | inactive |
| O=S(=O)(N/N=C\c1cccnc1)c1ccccc1 | inactive |
| COc1ccc(CCn2c(C(C)C)nc3c(c(=O)c4ccccc4n3C)c2=O)cc1 | inactive |
| COc1ccccc1OCc1cccc(C(=O)O)c1 | inactive |
| COc1ccc(OC)c(Nc2nc(-c3sc(N)nc3C)cs2)c1 | inactive |
| O=C(O)c1nnn(Cc2ccc(Br)cc2)c1C(=O)O | inactive |
| Cc1ccc(OCCn2cc(C(=O)O)c3ccccc32)cc1C | inactive |
| COc1cc(/C=N/Nc2ncnc3sc4c(c23)CCC4)ccc1O | inactive |
| COc1ccc(S(=O)(=O)N2CCOCC2)cc1NC(=O)COc1cccnc1[N+](=O)[O-] | inactive |
| COc1ccc(/C=N/n2c(N)c(S(=O)(=O)c3cccs3)c3nc4ccccc4nc32)cc1OC | inactive |
